Results as given in PubChem BioAssay AID602399 (Sanford-Burnham Center for Chemical Genomics, 2012).
Among all 360,000 compounds or so, about 2,800 (0.78%) were called active. Rule as the data show it: active = inhibition above about 26%; inactive = the rest. The sample as a whole holds a higher share of actives than the screen did.

system: Nicotinate-nucleotide adenylyltransferase NadD (Staphylococcus aureus N315); assay: S. aureus NadD enzyme activity blockers – biochemical, colorimetric, uHTS, primary screen (AID 602399); settings: purified NadD enzyme, colorimetric absorbance read-out; at 20 µM; hits give high values

inhibition, inactive:
CCCCC[C@H](C)N1C[C@@H](COCc2ccccc2)Oc2cc(N3CCC[C@@H]3CO)ccc2S1(=O)=O 1.75%
COc1cccc(CNC(C)C(=O)Nc2ccc(S(=O)(=O)N3CCCC3)cc2)c1 (centres undefined) 0.261%
CCOC(=O)c1cccc(NC(=O)CCc2nnc3ccc(N4CCOCC4)nn23)c1 -5.9%
Cc1ccc(NC(=O)CN(C)S(=O)(=O)c2cnc[nH]2)cc1C -2.1%
O=C(c1ccc(C(F)(F)F)cc1)N1CCC(=O)N([C@H](COCc2ccccc2)Cc2ccccc2)CC1 -5.31%
C#CCOCCOCCOCCNc1nc(N2CCN(C(=O)C([C@@H](C)O)n3cc([C@@H](N)CCCCN)nn3)CC2)nc(N2CCN(C(=O)[C@H](CCCCN)n3cc(CN)nn3)CC2)n1 (some centres undefined) -6.21%
COc1ccc(S(=O)(=O)NCc2cccnc2)cc1NC(=O)c1ccc(C)cc1 -1.72%
CCOC(=O)c1sc(=NC(=O)c2ccc(Br)cc2)n(C)c1C -0.0934%
COc1ccc(CC(=O)Nc2sc(Cc3ccccc3)c(C)c2C(N)=O)cc1 -6.77%
CC(C)C[C@H]1CNC(=O)C(=O)N1C[C@H]1CCCN1C[C@H](Cc1ccc(O)cc1)N1C[C@H](CC(C)C)N(CC2CCCCCC2)C(=O)C1=O 23.7%
O=C(Nc1ccc(S(=O)(=O)Nc2nccs2)cc1)c1cc(=O)[nH]c2ccccc12 -0.912%
COCCCn1c(C(=O)NC2CCCCC2)cc2c(=O)n3cccc(C)c3nc21 2.49%
COC(=O)c1ccc2nc(-c3cccc(Br)c3)c(Cc3ccc(OC)cc3C)n2c1 20.8%
COc1ccc(/C(=N\O)c2nccc3cc(OC)c(OC)cc23)cc1OC -0.658%
CCCN(CCC)c1ccc(C(O)c2nnc(-c3ccccc3)o2)cc1 (centres undefined) 3.67%
CC(C)(C)c1cc(P(=O)(c2ccccc2)c2ccccc2)ccc1O -3.61%
COc1ccc(C2CC(c3ccccc3)=NN2C(=O)CSc2nccc(=O)[nH]2)cc1 (centres undefined) 9.94%
CCC(C(=O)OC)n1cnc2c(oc3ccccc32)c1=O (centres undefined) -0.579%
CCOCCCN1C(=O)C2C(C(=O)Nc3ccc(OCC)cc3)C3C=CC2(O3)C1C(=O)NC1CCCCC1 (centres undefined) -6.7%
Cc1cccc(NC(=O)CN2CCN(C(=O)C3CCN(C(=O)/C=C/c4ccccc4)CC3)CC2)c1C 5.55%
COc1ccc(S(=O)(=O)N2CCOC2CNC(=O)C(=O)NCc2ccncc2)cc1OC (centres undefined) -7.02%
CN(C)Cc1c(C(=O)N/N=C/c2ccccc2OCc2ccc(F)cc2)nnn1-c1nonc1N 5.11%
CC(C)(C)c1ccc(Cn2nnc3c(=O)[nH]c(C4CCCN(C(=O)c5ccco5)C4)nc32)cc1 (centres undefined) 4.55%
C=CCCC(=O)Nc1nc(C)c(-c2csc(Nc3ccc(Cl)cc3)n2)s1 12.2%
CCOC(=O)c1ccn(S(=O)(=O)c2ccc(C)cc2)c1-c1ccccc1 -0.973%
CCOC(=O)[C@]12CCCC=C1N(Cc1ccc(Cl)cc1Cl)C(=O)[C@H](CC(=O)N1CCCCC1)C2 -1.55%
CCOC(=O)c1ccc(NC(=O)c2c(N)n(C)c(=O)[nH]c2=O)cc1 -3.34%
C#CCOCCOCCOCCNc1nc(N2CCOCC2)nc(N2CCN(C(=O)[C@H](Cc3ccc(O)cc3)n3cc(CCO)nn3)CC2)n1 -4.41%
COc1ccc(CCNC(=O)CN2C(=O)CCSc3ccccc32)c(OC)c1 -0.893%
COc1ccc(Cl)cc1-n1c(=S)sc2c(=O)n(-c3ccc(F)cc3)c(SCC(=O)O)nc21 -1.15%
COC(=O)COc1ccc2c(c1C)O/C(=C\c1ccco1)C2=O -6.79%
COC(=O)c1ccc(C2NC(=O)NC(C)=C2C(=O)N(C)C)cc1 (centres undefined) -2.37%
Cc1ccsc1/C=N/n1c(=S)[nH]nc(C)c1=O 1.04%
O=C(Nc1nnc(-c2ccc(Cl)cc2)o1)c1ccccc1Br 9.64%
CCC(=O)Nc1ccc2c(c1)nc(CCN1CCN(c3ccccn3)CC1)n2C -0.459%
CCOC(=O)c1c(NC(=O)NC(C)(C)C)sc2c1CCN(C)C2 0.728%
CN(c1ccccn1)c1ncnc2[nH]ncc12 -2.6%
CC1=NN(C(=O)CCc2ccccc2O)C(O)(C(F)(F)F)C1 (centres undefined) 17.6%
O=C(CNC(=O)c1cccs1)N/N=C/c1cccc(Br)c1 -5.24%
COc1ccc(C(=O)NNc2cc(C)nc(NNC(=O)c3ccc(OC)cc3)n2)cc1 3.2%
NC(=O)C1CC(=O)N(c2ccc(OCC(=O)NCc3ccccc3)cc2)C1 (centres undefined) 1.55%
CC1=C(C)CC2C(=O)N(c3cccc4ccccc34)C(=O)C2C1 (centres undefined) -0.224%
N#Cc1cc([N+](=O)[O-])ccc1Oc1cccc(/C=N/NC(=O)c2ccc(Cl)cc2)c1 19.4%
CC(=O)Nc1ccc(C(=O)Nc2cccc(S(=O)(=O)NC3=NCCC3)c2)cc1 7.82%
CCc1c(C)c2c(C)[nH]nc2oc1=O -0.195%

inhibition, active:
CCOc1ccc(-c2n[nH]c(=S)n2/N=C/c2cc3c(cc2[N+](=O)[O-])OCO3)cc1 33.3%
O=C(COC(=O)c1cc(=O)[nH]c2ccccc12)Nc1nc(-c2cccc(Br)c2)cs1 42.5%
Cc1noc(/C=C/c2ccco2)c1S(=O)(=O)N1CCC(C(=O)N2CCc3ccccc32)CC1 31.6%
Nc1nc2n(n1)C(c1ccco1)CC(c1ccc(Cl)c(Cl)c1)N2 (centres undefined) 47.1%
Cc1nc(N2CCN(c3ccccn3)CC2)c2c(C)c(C(=O)Nc3ccc(F)c(Cl)c3)sc2n1 29.5%
Clc1cccc(N=C2NN=C(c3ccc4c(c3)OCCO4)CS2)c1 31%
CC(C)(C)C1C/C(=C/c2ccco2)C(=O)/C(=C/c2ccco2)C1 (centres undefined) 41.6%
O=C(N/N=C/c1ccc(Cl)cc1)c1nc2ccc([N+](=O)[O-])cc2c(=O)[nH]1 42.6%
COc1ccc(C(=O)/C=C/c2ccc(-c3ccccc3)cc2)cc1CSCC(=O)O 42.8%
